The values that follow come from PubChem BioAssay (NCI).

Compounds without any hit were thinned out: in the full panel of roughly 83,000, 20% have a hit.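 Single-dose data. Exposure time 48 hours. Values below 10 considered active.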 A number with no mark means an inactive call. Activity calls are given as the source filed them.

Some test systems named below: SR leukemia; RPMI-8226 leukemia; OVCAR-8 ovarian; OVCAR-5 ovarian; SK-OV-3 ovarian; IGROV1 ovarian; OVCAR-3 ovarian; NCI/ADR-RES ovarian; T-47D breast; BT-549 breast; MDA-MB-435 melanoma; SW-620 colon; MCF7 breast; HCT-116 colon; HCC-2998 colon; KM12 colon; OVCAR-4 ovarian; HS 578T breast.
Holding throughout (assay): NCI-60 one-dose screen, 48 h (100 = growth as untreated, 0 = no growth, -100 = all killed)
Holding throughout (details): 10 µM unless noted

Regarding `Cc1ccc([C@@H]2C[C@H](O)Cc3ccccc3N2)s1`, the growth in the assay on SR leukemia is 96.4%; with RPMI-8226 leukemia, 102%; in the assay on OVCAR-8 ovarian, 99.1%; in the assay on OVCAR-5 ovarian, 97.7%; in the assay with SK-OV-3 ovarian it was 98.6%; with IGROV1 ovarian, 100%. Further, the growth is 111% with OVCAR-3 ovarian; 104% in the assay on NCI/ADR-RES ovarian; 99.1% with T-47D breast; 110% in the assay with BT-549 breast; 103% in the assay with MDA-MB-435 melanoma; 101% in the assay with SW-620 colon. Also, the growth in the assay on MCF7 breast was 107%; with HCT-116 colon, 116%; in the assay with HCC-2998 colon, 101%; with KM12 colon it was 109%.
On to `FC(F)(F)c1cccc(-c2[nH]ncc2-c2nnnn2-c2ccccc2)c1`, for which the growth in the assay with SR leukemia was 25.6%; in the assay with RPMI-8226 leukemia it was 29.6%; in the assay with OVCAR-8 ovarian it was 58.9%; in the assay on OVCAR-4 ovarian, 66.4%; in the assay on SK-OV-3 ovarian, 55.4%; with IGROV1 ovarian, 56.2%. Moreover, the growth with OVCAR-3 ovarian was 48.4%; with HS 578T breast, 43.6%; with NCI/ADR-RES ovarian it was 12.2%; in the assay on T-47D breast it was 44.9%; in the assay on BT-549 breast it was 42.8%; in the assay with MDA-MB-435 melanoma, -7.25% (active). For the same compound, the growth in the assay on SW-620 colon is 16.5%; with MCF7 breast, 24.1%; in the assay with HCT-116 colon, 20.7%; with HCC-2998 colon, 31.1%; with KM12 colon, 23.9%.
With `CCOC(=O)CCCCCCCCC(=O)OCC`, the growth in the assay with SR leukemia is 106%; in the assay with RPMI-8226 leukemia, 108%; in the assay with OVCAR-8 ovarian, 106%; in the assay with OVCAR-4 ovarian, 111%; in the assay on SK-OV-3 ovarian, 106%; with IGROV1 ovarian it was 105%. In addition, the growth in the assay on OVCAR-3 ovarian was 106%; in the assay with HS 578T breast, 110%; in the assay on NCI/ADR-RES ovarian it was 101%; in the assay on T-47D breast it was 89.6%; in the assay on BT-549 breast, 109%; in the assay with MDA-MB-435 melanoma, 112%. The growth is 107% with SW-620 colon; 102% in the assay with MCF7 breast; 110% in the assay on HCT-116 colon; 98.4% in the assay with HCC-2998 colon; 105% in the assay on KM12 colon.
`Nc1nc(-c2cccc(Br)c2)cc(-c2cc3ccccc3oc2=O)n1`: the growth with SR leukemia is 89.6%; in the assay with RPMI-8226 leukemia, 98.7%; with OVCAR-8 ovarian it was 97.2%; with OVCAR-5 ovarian, 106%; with SK-OV-3 ovarian, 97.8%; with IGROV1 ovarian, 67.2%. For the same compound, the growth in the assay on OVCAR-3 ovarian is 99.6%; in the assay on HS 578T breast it was 87.3%; in the assay with NCI/ADR-RES ovarian it was 105%; with T-47D breast, 83.2%; with MDA-MB-435 melanoma it was 117%; in the assay on SW-620 colon, 105%. Besides, the values for the growth with MCF7 breast, in the assay with HCT-116 colon and with KM12 colon were 57.6%, 85.5% and 99.2%, respectively.
In the case of `Cc1cc2cn3c4ccc(O)cc4[nH]c(=O)c3c2cc1C`, the growth with SR leukemia is -16.1% (active); with RPMI-8226 leukemia it was -37% (active); in the assay on OVCAR-8 ovarian it was -13.2% (active); in the assay with OVCAR-5 ovarian, 32.6%; in the assay on IGROV1 ovarian, -1.79% (active); with OVCAR-3 ovarian, -34.9% (active). Besides, the growth in the assay on HS 578T breast was -31.8% (active); in the assay with NCI/ADR-RES ovarian, 3.46% (active); in the assay on MDA-MB-435 melanoma it was 0.693% (active); in the assay on SW-620 colon, -100% (active); in the assay on MCF7 breast it was -57.2% (active); in the assay on HCT-116 colon, -100% (active). For the same compound, the growth is 24.1% in the assay on HCC-2998 colon and -36.9% (active) in the assay on KM12 colon.
As to `COc1ccc(-c2cn3ccnc3c(-c3ccc4ncn(C5CCCCC5)c4c3)n2)cc1`, the growth with SR leukemia is 8.27% (active); with RPMI-8226 leukemia, 4.37% (active); in the assay with OVCAR-8 ovarian, 28.8%; in the assay on OVCAR-4 ovarian it was 53.4%; in the assay on SK-OV-3 ovarian it was 25.7%; in the assay with IGROV1 ovarian it was 46.6%. For the same compound, the growth is -26.5% (active) with OVCAR-3 ovarian; 20% in the assay on HS 578T breast; 12.8% with NCI/ADR-RES ovarian; -8.6% (active) in the assay with T-47D breast; 31.1% in the assay on BT-549 breast; -18.6% (active) in the assay with MDA-MB-435 melanoma. For the same compound, the growth in the assay with SW-620 colon was 22.2%; in the assay with MCF7 breast, 19.8%; in the assay on HCT-116 colon it was 8.72% (active); with HCC-2998 colon it was 37.4%; in the assay with KM12 colon it was 16.8%.
Consider `Oc1ccc(CN(Cc2ccc(C(F)(F)F)cc2)Cc2ccc(O)c3ncccc23)c2cccnc12`, for which the growth with SR leukemia is 3.48% (active); in the assay with RPMI-8226 leukemia it was 11.7%; with OVCAR-8 ovarian, 11%; in the assay with OVCAR-5 ovarian, 44.5%; with SK-OV-3 ovarian, 17.8%; in the assay on IGROV1 ovarian it was 20%. The growth in the assay with OVCAR-3 ovarian is 37.5%; with NCI/ADR-RES ovarian, 6.89% (active); in the assay with T-47D breast it was 20.2%; in the assay on BT-549 breast it was 32.9%; in the assay on MDA-MB-435 melanoma, 31.4%; in the assay on SW-620 colon, 18.1%. Also, the growth is 13.7% in the assay on MCF7 breast, 18% in the assay on HCT-116 colon, 34.1% in the assay with HCC-2998 colon and 18.8% in the assay with KM12 colon.
As for `CCOC(=O)C1C(=O)C(=O)N(C(C)C)C1C(=O)OCC` (centres undefined), the growth in the assay on SR leukemia is 108%; in the assay on RPMI-8226 leukemia, 106%; in the assay on OVCAR-8 ovarian, 91.4%; in the assay with OVCAR-4 ovarian it was 106%; in the assay on SK-OV-3 ovarian, 109%; in the assay with IGROV1 ovarian, 110%. The growth is 108% with OVCAR-3 ovarian; 96.5% with HS 578T breast; 106% with NCI/ADR-RES ovarian; 105% in the assay on T-47D breast; 104% in the assay with MDA-MB-435 melanoma; 103% in the assay with SW-620 colon. Also, the growth with MCF7 breast was 99.8%; in the assay with HCT-116 colon it was 110%; in the assay on HCC-2998 colon, 104%; in the assay with KM12 colon, 98.9%.
With `Cc1nc(NC(=S)Nc2ccc(F)cc2)sc1C(=O)NNC(=S)Nc1ccc(F)cc1`, the growth was 81.6% with SR leukemia; -16.8% (active) in the assay with RPMI-8226 leukemia; 87.4% with OVCAR-8 ovarian; 42.8% with OVCAR-4 ovarian; 94% in the assay on SK-OV-3 ovarian; 51.7% in the assay with IGROV1 ovarian. In addition, the growth is 56.6% in the assay with OVCAR-3 ovarian; 72.4% with HS 578T breast; 78.1% in the assay with NCI/ADR-RES ovarian; 35.6% with T-47D breast; 71.5% in the assay on MDA-MB-435 melanoma; 86.7% with SW-620 colon. In addition, the growth with MCF7 breast is 72.2%; in the assay on HCT-116 colon, 44.9%; in the assay on HCC-2998 colon, 68.4%; with KM12 colon it was 76.6%.
